Compound activity: PubChem BioAssay, National Center for Advancing Translational Sciences (NCATS)
This is a sample that favours compounds with a hit; in the whole collection about 19% have one here.
TDP1 cell noCPT = qHTS for Inhibitors of human tyrosyl-DNA phosphodiesterase 1 (TDP1): qHTS in cells in absence of CPT | DT40 Tdp1-/- hTDP1 cells, no CPT, ATP luminescence, 48 h | Potency, µM (titrated, usually from 46.2 µM), actives largely listed as inhibitors | actives 15% (n = 420,000) | AID 686978, 2013; also: nearly all actives have a fitted effect of over 55% in size
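Growth kinetics read by CellTiter-Glo luminescence after ≥48 hr at 37 °C. Cells: DT40 Tdp1-/- stably carrying human TDP1, 400 per well, compound exposure in the absence of CPT (DMSO vehicle).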
DT40 TDP1 CPT = DT40-hTDP1 cell growth loss with CPT | chicken DT40 Tdp1-/-;hTDP1 cells + 20 nM CPT, ATP luminescence, 48 h | Potency, µM (top dose mostly 46.2 µM), actives largely listed as inhibitors | actives 12% (n = 420,000) | AID 686979; also: nearly all actives have a fitted effect of over 55% in size
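Cell growth measured by CellTiter-Glo luminescence after a minimum 48 h, 37 C compound exposure with 20 nM CPT in Tdp1-knockout DT40 cells stably expressing hTDP1, seeded 400/well; qHTS titration format.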
HT1080 IDH1KD tx = HT-1080 IDH1 knockdown cell toxicity (counter line). HT-1080 IDH1 knockdown viability, ATP luminescence, 48 h. Potency, µM (series often up to 46.1 µM), most hits filed as cytotoxic. actives 2% (n = 360,000). AID 686971
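Assay cells: HT-1080 with IDH1 knockdown, 750 per well, RPMI/5% FBS. Exposure: 48 h at 37 °C following 2 h pre-incubation. Read: CellTiter-Glo luminescence; fitted concentration-response, curve class assigned.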
KB-3-1 tox = kills parental KB-3-1 adenocarcinoma cells; Potency, µM (top dose mostly 46.1 µM), most hits filed as cytotoxic; KB-3-1 viability, CellTiter-Glo ATP luminescence, 72 h; actives 1.4% (n = 400,000); also: nearly all actives have a fitted effect of over 60% in size
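Cells are dispensed, compounds pinned in, plates held at 37 °C for 72 h, then CellTiter-Glo is added and luminescence read after 10 minutes. Cell line: parental KB-3-1 in phenol-red-free DMEM, 10% FBS.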
KB-V1 MDR tox = kills drug-selected multidrug resistant KB-V1 cells | KB-V1 MDR cells viability, CellTiter-Glo, 72 h | Potency, µM (top dose mostly 46.1 µM), most hits filed as cytotoxic | actives 3.4% (n = 400,000) | AID 1347076; also: nearly all actives have a fitted effect of over 60% in size
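Cytotoxicity toward P-gp-expressing KB-V1 cells was determined as loss of CellTiter-Glo luminescence after 72 h at 37 degrees C. Compounds were tested in quantitative HTS format across a concentration range, with curves fitted to normalized data.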
HT1080NT lethal = kills 2HG-producing HT-1080-NT fibrosarcoma cells | HT-1080-NT fibrosarcoma viability, CellTiter-Glo ATP luminescence, 48 h | Potency, µM (doses to about 46.1 µM), hits mostly cytotoxic | actives 1.6% (n = 360,000);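 also: NT is the 2HG producing partner of a matched IDH1 knockdown line; nearly all actives have a fitted effect of over 55% in size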
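HT-1080-NT; 750 cells/well; 5% FBS RPMI; 48 h compound, 37 degrees C; CellTiter-Glo luminescence; curve fitting and curve-class assignment.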
Hits are given with their value; - = inactive; ? = inconclusive; . = no result given; ! = not confirmed by another sample; [ ] = dose if it differs, or a comment. Calls follow the shape of the dose curve; as a rule, active = well fitted curve in the direction sought with a large enough effect; inconclusive = small, poorly fitted or top-dose-only effect, or another doubt; inactive = no such curve, though single readings can be large; an effect the other way counts as inactive or inconclusive.

SMILES | TDP1 cell noCPT | DT40 TDP1 CPT | HT1080 IDH1KD tx | KB-3-1 tox | KB-V1 MDR tox | HT1080NT lethal
CC1=C(C(=O)N2CCCCCC2)CC(CC(=O)NCc2cccc3ccccc23)C(=O)N1CCC1=CCCCC1 (stereo not given) | ? | ? | ? | ? | 18µM | ?
CCOC(=O)C1CCN(C(=O)c2ccccc2CCc2ccccc2)CC1 | ? | ? | - | - | - | -
CCC(C)[C@H]1CNCCN1CCC12CC3CC(CC(C3)C1)C2 (stereo not given in full) | 11.6µM | 25.9µM | - | - | - | ?
CCOc1ccc(CCN2C(=O)C(=O)N([C@@H](CC(C)C)CN3CCC[C@H]3CN3C(=O)C(=O)NC[C@@H]3Cc3ccc(O)cc3)C[C@@H]2CC(C)C)cc1 | ? | ? | ? | - | - | ?
Cc1c2cnn(CC(=O)N3CCN(c4ccc(F)cc4)CC3)c(=O)c2c(C)n1Cc1ccccc1F | 18µM | 21µM | . | - | - | .
Cc1sc2ncnc(Sc3ccccc3C(=O)Nc3ccccc3Cl)c2c1C | 18µM | 23µM | - | - | - | -
Cc1ccc(NC(=O)CCCc2nnc3n(C)c(=O)c4sccc4n23)cc1F | ? | ? | . | - | - | .
CCOc1ccc(CCN2CN(C3CCCCC3)CNC2=S)cc1OCC | 18µM | ? | - | - | - | -
CCS(=O)(=O)Nc1cc(C(=O)N2CCC[C@H]2CO)c2c(c1)nc(-c1ccccc1)n2C | - | -[9.04 µM] | . | . | . | .
CCOc1ccc(S(=O)(=O)N2CCCCC2)cc1NC(=O)c1c(CC)noc1C | - | - | - | - | - | -
C=CCC1(CC=C)CCCN1C(=O)C1CCC(=O)N(CCc2ccc(OC)cc2)C1 (stereo not given) | 10µM | 12µM | - | - | - | -
COc1ccc(NCc2nnc(SCC#N)n2-c2ccccc2OC)cc1 | 16µM | ? | - | - | ? | -
Cc1ccc(CC(=O)NCc2nc(-c3cccc(C)c3)no2)cc1 | ? | - | . | . | . | .
Cc1ccccc1CNC(=O)C(C)N(c1ccccc1)S(C)(=O)=O (stereo not given) | - | - | . | - | - | .
CCCn1c(C(C)Nc2nc(-c3cc(Cl)c(N)c(Cl)c3)cs2)nc2cc(Cl)c(N3CCCCC3)cc21 (stereo not given) | ? | 18.4µM | - | - | - | -
CCOc1ccc(S(=O)(=O)Nc2cccc(C(=O)N3CCN(c4ccc(OC)cc4)CC3)c2)cc1 | - | - | - | - | - | -
CCCn1c(N2CCN(C(=O)/C=C/C(=O)O)CC2)nc2ccccc21 | - | - | - | - | - | -
COc1cc(NC(=O)c2cccc(Cl)c2)c(OC)cc1NC(=O)CN1CCCCC1 | ? | ? | ? | - | - | ?
CCC(CC)CN1CCN=C1N(C)C | - | - | - | - | - | -
COc1cc(-c2noc(C)c2/C=C/c2ccc(OC(C)=O)cc2)cc(OC)c1OC | 0.82µM | 0.731µM | 0.517µM | 0.731µM | 1.3µM! | 0.366µM
O=C(CCCN1C(=O)/C(=C/c2cccs2)SC1=S)NNC(=O)c1ccccc1O | 16µM | 21µM | ? | ? | ? | -
Cc1cccc(C)c1NC(=O)NNC(=O)c1cc(C(C)(C)C)nn1Cc1ccccc1 | ? | - | - | - | - | -
Cc1cn2nc(N)c3ccccc3c2n1 | - | - | - | - | - | -
O=C(CSC1=Nc2ccccc2N=C(c2ccc(F)cc2)C1)NCc1ccccc1Cl | ? | 23µM | . | - | - | .
Cc1cc(C)nc(/N=C(\N)N(Cc2ccccc2)Cc2ccccc2)n1 | ? | ? | - | - | - | ?
Cc1ccc(Cl)cc1NC(=O)c1nnn(Cc2ccccc2)c1N | ? | ? | . | ? | - | .
COCC(=O)N1CCC2(CCCN(C(=O)Nc3cccc(F)c3)C2)CC1 | - | - | . | . | . | .
O=C(N/N=C/c1c(O)ccc2ccccc12)c1cccnc1 | 1µM | 1.2µM | ? | ? | ? | ?
COc1cc(-c2nc(-c3cccc(C)c3)no2)cc(OC)c1OC | 23µM | 18µM | - | - | - | -
